aSyn 5UTR inh – MLPCN primary screen, SNCA 5' untranslated region | AID 1813 | alpha-synuclein 5'UTR reporter, inhibitor activity | inhibition, % (tested at 7.5 µM) | 0.82% of 300,000 active; in the data active = inhibition above about 60%;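 note: H4 neuroglioblastoma cells stably carrying SNCA 5'UTR luciferase fusion; 0% = DMSO wells and 100% = positive control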
KLF5 inh – inhibitors of KLF5 expression; inhibition, % at 5 µM; DLD-1 KLF5 promoter-luciferase reporter, luminescence; 0.23% of 290,000 active; AID 1700;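 active = inhibition above a per-plate limit of that plate's mean compound inhibition plus 3 SD, cut at about 60% in these data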;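 note: 0% = DMSO wells and 100% = LY294002 at 200 µM; higher means less KLF5 promoter-driven luciferase light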
BaF3 parental – reduces parental Ba/F3 cell viability, JAK2V617F counter-screen. CellTiter-Glo ATP luminescence. inhibition, % at 5.6 µM. 1.1% of 220,000 active. AID 1486;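 active = inhibition above a per-campaign cutoff, the mean inhibition of all tested compounds plus 3 SD, cut at about 27% in these data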;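 note: 0% = DMSO wells and 100% = JAK Inhibitor I control wells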
IEC-6 tox – IEC-6 cytotoxicity, counter-screen for KLF5 inhibitors. luminescence viability. inhibition, % at 5 µM. 0.78% of 290,000 active;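 note: 0% = plate median of test compound wells and 100% = cytotoxic reference compound wells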
APP transl inh – APP translation inhibition; SH-SY5Y APP 5'UTR-luciferase reporter, luminescence; inhibition, % at 2 µM; 0.82% of 190,000 active; AID 1285;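 active = inhibition above a set limit, derived from the sample mean plus 3 SD, cut at about 45% in these data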
Ba/F3 V617F tox – reduce viability of Ba/F3 cells dependent on JAK2V617F; Ba/F3 EpoR-JAK2V617F viability, ATP luminescence; inhibition, % at 5.6 µM; 1.1% of 220,000 active; AID 1446;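 active = inhibition above the campaign mean plus 3 SD over all tested compounds, cut at about 24% in these data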;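 note: cytokine-independent growth of Ba/F3 cells driven by EpoR plus mutant JAK2; 0% = DMSO-treated cells and 100% = JAK inhibitor I control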
IEC-6 tox confirm – IEC-6 cytotoxicity, confirmation assay; 63% of 1,900 active; shares compounds with IEC-6 tox; IEC-6 rat intestinal epithelial viability, luminescence; inhibition, % at 5 µM; AID 1907;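 note: 0% = vehicle and 100% = reference cytotoxic drug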
* = called active by the depositor; ? = inconclusive; . = no result shown. Most compounds without a hit are left out; they make up all but 2.2% or so of the library. Cut-off read from the data, not from the text of the source, unless noted: active = inhibition above about 22%; inactive = the rest.

SMILES	aSyn 5UTR inh	KLF5 inh	BaF3 parental	IEC-6 tox	APP transl inh	Ba/F3 V617F tox	IEC-6 tox confirm
COC(=O)c1[nH]c(C)c(/C(O)=C2\C(=O)C(=O)N(CCN3CCOCC3)C2c2cccs2)c1C (configuration not stated)	8.5	.	.	.	.	.	.
CCCSc1nsc(SCCC)c1C#N	-41.3	-14.5	1.9	0.9	-1.4	-4.2	.
Cc1ccc(/C=N/NC(=O)CSc2nnc(-c3ccc(Cl)cc3)n2-c2ccc(Cl)cc2)o1	-15.7	-15.6	7.8	6.6	0.8	4.4	.
COc1ccc(-c2cc(C)no2)cc1S(=O)(=O)N(C)c1ccc(C)cc1	-9.1	22.7	.	28.3*	.	.	24.6*
c1ccc(CNc2nc(-c3ccccn3)nc3ccccc23)cc1	32.7	9.5	.	10.6	.	.	.
CCCOc1ccccc1C1CC(=O)NC2=C1C(=O)CCC2 (configuration not stated)	32.1	-6.0	27.8*	37.2*	21.4	18.1	32.8*
Cc1ccc(-n2nc3c(N4CCC(C(=O)NCc5ccccc5C)CC4)nnc(C)c3c2C)cc1	45.2	-11.3	.	10.1	.	.	.
Cc1ccccc1C(=O)Nc1ccc(Cl)cn1	-114.2	-85.0	1.6	-1.9	-67.7	-4.5	.
CCOc1ccc2nc(-c3ccccc3)[nH]c2c1	2.2	14.1	54.0*	42.2*	-142.2	71.5*	29.8*
Cc1cccc(-n2c(SCC(=O)Nc3ncc(Cl)cc3Cl)nc3ccccc32)c1	?	28.2	7.2	66.6*	16.7	2.3	46.9*
COc1ccccc1C(c1c(N)n(C)c(=O)n(C)c1=O)C(C)[N+](=O)[O-] (configuration not stated)	-13.5	-1.4	3.4	-7.5	.	-3.6	.
COc1ccc(CNc2ncnc3c2[nH]c2ccccc23)cc1	2.6	-31.2	1.3	10.5	.	0.6	.
O=C(Oc1ccc(NC2=C(Cl)C(=O)c3ccccc3C2=O)cc1)c1ccc([N+](=O)[O-])cc1	-109.5	-50.2	6.2	-3.8	40.6	1.8	.
O=C(CCn1c(=O)oc2ccccc21)N1CCN(c2ccccc2Cl)CC1	-18.2	32.1	15.6	22.8*	-2.9	13.2	40.1*
COc1ccccc1C(CNc1ccc(S(=O)(=O)N2CCCC2)cc1[N+](=O)[O-])N(C)C (configuration not stated)	18.6	-22.1	.	22.0*	.	.	8.5
COc1cc(C(=O)Nc2ccc3c(c2)nc(C)n3C)cc(OC)c1OC	-92.3	20.3	.	30.3*	.	.	18.9
N=C1SCC(=O)N1c1nc(-c2ccccc2)cs1	-159.5	-72.1	-0.1	-4.4	7.3	-4.5	.
CCOc1cc(/C=C2\CN(C)C/C(=C\c3ccc(O)c(OCC)c3)C2=O)ccc1O	96.5*	33.0	.	88.1*	.	.	37.6*
CCOc1ccc2c(c1)C(=O)C(=O)N2CC1COc2ccccc2O1 (configuration not stated)	-11.3	-5.7	.	71.6*	.	.	14.0
CCOc1ccccc1C1CC(=O)Nc2cc(OC)c(OC)c(OC)c21 (configuration not stated)	26.8	-48.5	1.8	-4.3	-5.3	-0.6	.
O=C(NCc1cccnc1)C1CC(c2ccc(Cl)c(Cl)c2)=NO1 (configuration not stated)	-12.4	-20.5	.	5.6	.	.	.
CCN1CCN(Cc2ccc(NC(=O)c3ccc(C)c(NC(=O)c4cccc(-c5cn[nH]c(=O)c5)c4)c3)cc2C(F)(F)F)CC1	-7.9	-9.2	.	1.7	.	.	.
Cc1onc(-c2ccccc2Cl)c1C(=O)NC(=S)Nc1ccc(C(C)C)cc1	5.9	-4.5	62.7*	22.3*	.	57.7*	-9.9
O=C1CCC([N+](=O)[O-])C(c2cccc(Br)c2)N1 (configuration not stated)	-8.9	0.1	-0.9	-4.0	-1.9	-4.7	.
COC(=O)c1c(-c2ccccc2)csc1NC(=O)CSc1ncnc2sc(C)c(C)c12	11.4	-16.6	3.1	-6.5	-12.3	-0.9	.
SMILES	aSyn 5UTR inh	KLF5 inh	BaF3 parental	IEC-6 tox	APP transl inh	Ba/F3 V617F tox	IEC-6 tox confirm
COc1ccccc1N1CCN(c2ccc(-c3ccccc3)nn2)CC1	79.0*	-50.7	74.4*	61.5*	89.6*	71.8*	58.9*
COc1ccccc1NC(=S)NC(NC(=O)C(C)C)C(Cl)(Cl)Cl (configuration not stated)	9.4	-63.1	0.9	-2.0	18.9	-2.0	.
COc1cccc(N2CCN(C(=S)Nc3ccccc3)CC2)c1	2.6	-62.5	.	0.5	.	.	.
O=C(CSc1nc(=O)n(CCCN2CCOCC2)c2c1CCC2)Nc1ccc(F)cc1F	0.8	.	.	.	.	.	.
Cn1ccsc1=NC(=O)c1ccc([N+](=O)[O-])o1	-160.8	-17.1	.	67.3*	.	.	18.4
Cc1ccc(C(=O)OCC(=O)Nc2ccc(S(N)(=O)=O)cc2)c(O)c1	-1.1	-19.4	0.6	-2.9	.	0.4	.
Cc1cccc(CSc2cccc3cccnc23)c1	-102.6	-47.7	-1.7	32.3*	34.7	6.0	37.2*
Cc1ccc(C)c(C(=O)CSc2nc3ccccc3c(=O)[nH]2)c1	-3.7	3.1	8.4	44.0*	-13.7	-0.1	48.0*
CCOC(=O)c1[nH]c(C)c(C(=O)OCC)c1C	-3.9	-56.2	-4.8	-0.2	-18.8	-1.1	.
Nc1nc(-c2cccnc2)nn1C(=O)c1ccccc1Cl	19.6	-3.9	-0.6	36.1*	-7.8	-4.1	3.7
CCN(CC)c1ccc2c(Cl)c(Br)c(=O)oc2c1	1.7	-25.2	2.9	49.5*	5.1	1.5	27.0*
Cc1ccc(NC(=O)CCc2c[nH]c3ccccc23)nc1	2.4	50.8	.	70.1*	.	.	42.0*
Cc1ccc(Nc2nc(N)nc(CCl)n2)c(C)c1	-44.7	-15.2	30.2*	100.2*	.	98.7*	5.4
Cc1nc2ncccn2c1-c1csc(Nc2ccc(S(N)(=O)=O)cc2)n1	5.9	-54.6	.	-7.1	.	.	.
CN1CCN(c2ccc([N+](=O)[O-])cc2C(=O)c2ccc(Cl)cc2)CC1	36.8	0.4	3.9	49.2*	6.1	-3.2	50.0*
CCn1c(CCNC(=O)c2cccs2)nnc1SCC(=O)NC1CCCCC1	-4.1	-28.4	2.0	25.1*	-27.2	5.8	4.8
Cc1nnc(N/N=C\c2ccc(-c3ccccc3[N+](=O)[O-])o2)n1N	-75.0	-85.4	10.6	57.8*	0.2	1.5	-4.5
O=C(OCn1ncc(Br)c(Br)c1=O)c1ccc(F)cc1	64.5*	26.0	92.8*	36.1*	95.5*	84.7*	62.4*
Cc1cc(C(=O)CSc2cccc[n+]2[O-])c(C)n1-c1ccc(OC(F)F)cc1	-102.9	-52.5	-1.9	27.1*	.	3.8	-1.0
CCOC(=O)c1c(NC(=O)CSc2nc3ccc(OC)cc3[nH]2)sc2c1CC(C)(C)NC2(C)C	-36.6	.	.	.	.	.	.
O=C(CN1CCN(c2ccccc2Cl)CC1)NC1CCCc2ccccc21 (configuration not stated)	-11.2	2.7	3.4	-2.1	-18.8	1.9	.
COc1ccc(OC)c(Nc2nc(C)nc3c2oc2ccccc23)c1	25.5	-1.4	.	26.3*	.	.	23.3*
C/C(=N\Nc1ncnc2sc(C)c(C)c12)c1ccccn1	104.9*	23.5	.	90.9*	.	.	94.2*
COc1ccc(Cn2c(C3CC3)nc3ccc(NC(=O)c4cccnc4)cc3c2=O)cc1	-176.2	-5.1	.	37.0*	.	.	21.0

Screening data: PubChem, several laboratories
